Assay outcomes deposited in PubChem BioAssay by several laboratories.
CYP2C9 inh – blockers of cytochrome P450 2C9 activity – biochemical, luminescence, ADME assay, primary screen. P11712. CYP2C9 Supersomes, luciferin-H conversion. inhibition, % at 5 µM. hit rate 20% among 96,000;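 active = blocking of liver enzyme CYP2C9 beyond about 50% at 5 µM, limit read from the data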
PostGolgi ctrl – growth inhibition of yeast control strain, primary screen, counter-screen for post-Golgi transport modulator project | efflux-deficient yeast background strain, growth absorbance A615, 16 h | hit rate 5% among 98,000 | inhibition, % at 10 µM
PostGolgi yeast – phenotypic screen on post-Golgi transport, primary screen; post-Golgi transport phenotypic cell assay; inhibition, % at 10 µM; hit rate 0.9% among 98,000; AID 739, 2007;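 also: yeast cells grown in 1536-well plates; yeast grown about 18 h at 30C before absorbance read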
CYP2C19 activ – human CYP2C19 activators, primary screen, biochemical, luminescence; recombinant CYP2C19, luciferin-H EGE luminescence; active compounds read high; 0 = fully inhibited enzyme, 1 = untreated enzyme; activation factor at 5 µM; Cytochrome P450 2C19 (Homo sapiens), P33261; 96,000 tested, under 10 active;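 active = activation factor of at least 2 at 5 µM in the primary screen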;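 also: 0 = wells with 2.5 mM tranylcypromine and 1 = vehicle-only wells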
Target sequence (P33261 whole entry, looked up): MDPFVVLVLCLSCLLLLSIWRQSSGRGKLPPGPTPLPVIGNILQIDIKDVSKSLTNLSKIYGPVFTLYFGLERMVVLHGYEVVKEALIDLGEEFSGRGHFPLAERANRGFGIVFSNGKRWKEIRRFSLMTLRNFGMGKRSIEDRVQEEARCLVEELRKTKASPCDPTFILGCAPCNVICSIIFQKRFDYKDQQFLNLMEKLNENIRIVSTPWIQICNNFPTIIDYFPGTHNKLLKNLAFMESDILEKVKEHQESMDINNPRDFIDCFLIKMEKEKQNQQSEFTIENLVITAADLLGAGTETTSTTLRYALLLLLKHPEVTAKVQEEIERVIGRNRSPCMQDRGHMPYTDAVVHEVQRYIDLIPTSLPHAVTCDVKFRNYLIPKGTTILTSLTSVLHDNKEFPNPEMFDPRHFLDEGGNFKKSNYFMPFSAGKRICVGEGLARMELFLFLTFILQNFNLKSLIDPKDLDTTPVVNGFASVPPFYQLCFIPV
CYP2C9 activ – human CYP2C9 activators, primary screen, biochemical, luminescence; hit rate 1.4% among 96,000; activation factor at 5 µM; recombinant CYP2C9, luciferin-H conversion; active compounds read high; factor 1 = untreated enzyme, 0 = blocked;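 active = activation factor of 2 or more for CYP2C9 at a 5 µM dose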;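 also: 0 = sulfaphenazole-blocked wells and 1 = vehicle-only wells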
CYP2C19 inhib – blockers of cytochrome P450 2C19 activity – biochemical, luminescence, ADME assay, primary screen. P33261. CYP2C19 Supersomes, luciferin-H EGE luminescence, 30 min. inhibition, % at 5 µM. hit rate 21% among 96,000. AID 778, 2007;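 active = CYP2C19 inhibition above a set limit at 5 µM in the primary screen, cut at about 50% in these data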;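 also: plate controls were negative control wells for no effect and 2.5 mM tranylcypromine positive control for full effect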
The depositor's hits bear a star; x = no result given. Compounds with a hit are over-represented: about 32% of the library has one in this group of screens. Rule as the data show it, unless noted: active = inhibition above about 30%; inactive = the rest.

SMILES	CYP2C9 inh	PostGolgi ctrl	PostGolgi yeast	CYP2C19 activ	CYP2C9 activ	CYP2C19 inhib
CN(C(=O)c1ccncc1)C1CC(C)(C)N(O)C(C)(C)C1	8	-4	3	0	0.9	96*
CCCCn1c(CNC(=O)CCC)nc2ccccc21	4	14	-14	0.8	1	22
O=C(Cn1nnc(-c2ccccc2F)n1)NCCc1ccccc1	33	3	-6	0.3	0.7	70*
Cc1ccccc1N(CC(=O)N/N=C/c1cc(C)n(-c2ccccc2C)c1C)S(C)(=O)=O	58*	7	-1	0.9	0.4	10
COc1ccc(OC)c(NC(=O)C2CC(C)=C(C)CC2C(=O)O)c1 (stereo not given)	61*	-4	12	0.8	0.4	15
NC1=NC2(CCN(Cc3ccccc3)CC2)n2c(nc3ccccc32)N1	57*	-2	5	0.7	0.4	26
O=C(c1ccco1)N(CCCN1CCOCC1)c1nc(-c2ccc(F)cc2)cs1	67*	24	-4	0.6	0.3	37
CCOc1ccccc1NC(=O)C1CCN(S(=O)(=O)c2ccc(OC)c(OC)c2)CC1	-12	10	1	0.7	1.1	30
O=C(CCN1C(=O)C2C3C=CC(C3)C2C1=O)Nc1c(F)cccc1F (stereo not given)	-17	39*	11	1.1	1.2	-8
Cn1c(=O)cc(SCC(=O)NCCN2CCN(c3ccccc3F)CC2)c2cc(Cl)ccc21	-14	11	-2	0.7	1.1	33
O=C(Nc1ccc(NC(=O)c2ccc(S(=O)(=O)c3ccccc3)cc2)cc1)c1ccccc1	8	-2	4	0.9	0.9	10
COc1cc(NC(=O)c2cc(-n3cnnc3)ccc2Cl)cc(OC)c1	7	12	6	0.9	0.9	11
Cc1cccc(C)c1NC(=O)C(c1ccc([N+](=O)[O-])cc1)N1CCCCC1 (stereo not given)	-9	0	-1	1	1.1	0
CN(C)c1ccc(C2C3C(=O)N(c4ccc(C(=O)O)cc4)C(=O)C3ON2c2ccccc2)cc1 (stereo not given)	11	1	-5	1	0.9	1
CC(=O)c1cc(OC(=O)c2ccncc2)ccc1OC(=O)c1ccncc1	65*	5	5	0.1	0.3	90*
CCOc1ccc(C2C(C#N)=C(N)Oc3cc(C)n(CCN4CCOCC4)c(=O)c32)cc1OCC (stereo not given)	16	2	12	1.1	0.8	-6
O=C(CN1CCOCC1)Nc1cccc(Br)c1	-14	31*	-4	0.9	1.1	7
COc1ccc(OC)c(N(CC(=O)NC2CC2)S(=O)(=O)c2ccc(C)cc2)c1	80*	4	-3	0.2	0.2	84*
CCCn1c(N2CCN(CC(=O)c3c[nH]c4ccccc34)CC2)nc2c1c(=O)[nH]c(=O)n2C	70*	-4	4	0.5	0.3	46
Nc1nc(C2CCCN2S(=O)(=O)c2ccc(Cl)cc2)cs1 (stereo not given)	11	8	20	0.2	0.9	80*
O=C(Nc1nccs1)c1sc2ccccc2c1Cl	45	9	-1	0.7	0.5	28
CC(C)(C)NC(=O)CCN1CCOCC1	-33	-3	-3	1.3	1.3	-27
Cc1ccc(NC2=NCC(=O)N2Cc2ccc3c(c2)OCO3)c(C)c1	79*	4	-3	0	0.2	96*
Cc1noc(/C=C/c2ccco2)c1S(=O)(=O)N1CCC(C(=O)NCc2ccco2)CC1	21	22	28	1	0.8	4
CC(=O)c1c(C)[nH]c(C(=O)N2CCN(c3ncccn3)CC2)c1C	64*	1	-9	0	0.4	96*
SMILES	CYP2C9 inh	PostGolgi ctrl	PostGolgi yeast	CYP2C19 activ	CYP2C9 activ	CYP2C19 inhib
COc1c(Cl)ccc(Cl)c1C(=O)OCC(=O)O	0	x	x	0.9	1	9
Nc1ccc(NC(=O)c2cccs2)c(Cl)c1	-4	7	-10	0.9	1	5
Clc1ccccc1Nc1ncnc2c1nnn2Cc1ccccc1	2	17	13	0.6	1	37
O=C(O)c1cc2sccc2s1	8	1	-11	0.9	0.9	6
Cn1c(=O)[nH]c(=O)c2c1nc(NCc1ccco1)n2CCCc1ccccc1	7	6	5	1	0.9	0
Cc1ccc(C(=O)Nc2ccon2)cc1S(=O)(=O)N1CCCC1	4	12	4	0.4	1	58*
O=C(CCCCCn1c(=O)[nH]c2ccsc2c1=O)NCc1ccc2c(c1)OCO2	63*	-3	11	0.7	0.4	32
Clc1ccccc1-c1nc(-c2cccnc2)no1	13	2	0	0.6	0.9	36
COc1ccccc1C1=Nn2c(nnc2C2CCCCC2)SC1	33	16	-5	0.6	0.7	39
Cc1ccc(-c2ccc(=O)n(CCC(=O)NCc3ccccn3)n2)cc1	10	-6	1	0.9	0.9	9
CCc1ccc(NC(=O)CN(c2ccc3c(c2)OCO3)S(=O)(=O)c2c(C)noc2C)cc1	-1	29	-4	1	1	0
CCOC(=O)c1c(C)oc2c1c(C(c1cccnc1)N1CCOCC1)c(O)c1ccccc12 (stereo not given)	64*	37*	-2	0.7	0.4	34
CCCCNc1nc2ccccc2n1CC(=O)N1CCc2ccccc2C1	37	-4	-1	0.4	0.6	58*
COc1cc(C2=NOC(C(=O)Nc3ccc(C(C)=O)cc3)C2)cc(OC)c1OC (stereo not given)	2	5	12	1.1	1	-12
COc1ccc(NC(=O)c2c(-c3ccccc3Cl)noc2C)c(OC)c1	49	23	-3	0.4	0.5	59*
Cc1cccc(NCN2C(=O)c3ccccc3C2=O)c1	12	0	6	1	0.9	2
c1coc(CN2CCN(C(c3cccs3)c3nnnn3C3CCCC3)CC2)c1 (stereo not given)	21	1	-2	0.7	0.8	28
CCc1ccc(C2=NN(S(C)(=O)=O)C(c3cccs3)C2)cc1 (stereo not given)	41	5	-17	0.4	0.6	56*
C=CCOc1ccccc1C1NC(=O)NC(C)=C1C(=O)NCc1ccccc1 (stereo not given)	41	3	-2	0.8	0.6	18
Cc1ccc(N2C(=O)CC(n3ccnc3)C2=O)cc1C (stereo not given)	5	-5	-12	0.4	0.9	58*
Oc1ccc(-c2nc3cnccn3c2Nc2ccc3c(c2)OCCO3)cc1	96*	-2	-5	0	0	98*
COc1ccc(N(CC(=O)Nc2ccccc2C(=O)NCCc2ccccc2)S(C)(=O)=O)cc1OC	99*	4	1	0.2	0	82*
CCCSc1nsc(NC(=O)C(c2ccccc2)c2ccccc2)n1	73*	35*	16	0.8	0.3	20
O=C(CN1CCN(c2ncccn2)CC1)N(Cc1ccccc1)c1ccc(F)cc1	50*	4	-3	0.4	0.5	61*
CCC(NS(=O)(=O)c1ccc(OC)cc1)C(=O)NCCC1=CCCCC1 (stereo not given)	34	11	-10	0.7	0.7	31
